Consider 29 molecules from PubChem BioAssay (Tox21).

Each structure is given as a SMILES string. Values joined by “and” are separate entries in the source; they are usually repeats but may differ in a detail not shown here. Equal values may be shown once. Results filed as inconclusive are left out. Active and inactive are the calls of the source. The call rests on the fitted dose curve; in most records, active means well fitted inhibition curve with a large enough effect in the repeat runs; inconclusive means weak or mixed curves, or effect the other way; inactive means no such curve, though single readings can be large or run the other way.
On the % scale 0 is the no-effect control and ±100 the full control effect; potency means the concentration at half of the fitted maximal effect.

This experiment addresses Nuclear receptor ROR-gamma (Homo sapiens) (UniProt P51449). In words: qHTS assay to identify small molecule antagonists of the retinoid-related orphan receptor gamma (ROR-gamma) signaling pathway (AID 1159521; further: nearly all actives have a fitted effect of over 50% in size; on activity change, negative = inhibition: top concentration of the series differs between compounds). The conditions noted are these: Tet-on RORgamma CHO cells, RORE-luciferase, 16 h; series mostly up to 92.4 µM; activity change, negative = inhibition: at the top concentration. An outline of the steps:
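Screening format: cell-based luciferase reporter in CHO cells with doxycycline-inducible RORγ. Compound pre-exposure lasts 2 h, doxycycline is 1 uM final, induction runs 16 h at 37 C, and ONE-Glo luminescence is read.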
(In general: qHTS replaces the single test concentration by a dilution series.)
Regarding `Oc1c(Br)c(Br)c(Br)c(Br)c1Br`, the Potency was 24.5 µM (active).

Take `CN(C)c1ccc(N=Nc2ccccc2)cc1`: the “activity change, negative = inhibition” value is -29.9% (inactive). Still for that read-out and setting: in the case of `CCCCCCCCCCCCCN1CC(C)OC(C)C1` (centres undefined) it was 4.36% (inactive). For `CCc1nn(C)c(C(=O)NCc2ccc(C(C)(C)C)cc2)c1Cl`, the Potency was 0.545 µM (active).

In the case of `CC(C)CC(C)(c1ccc(O)cc1)c1ccc(O)cc1`, the Potency is 43.4 µM (active) and 48.6 µM (active). As for `O=c1c(C2CC(c3ccc(-c4ccc(Br)cc4)cc3)Cc3ccccc32)c(O)sc2ccccc12` (centres undefined), the Potency is 2.66 µM (active). Same read-out and setting: in the case of `CCOP(=O)(NC(C)C)Oc1ccc(SC)c(C)c1` (centres undefined) it was 9.69 µM (active). Same read-out and setting: as for `CCOCn1c(-c2ccc(Cl)cc2)c(C#N)c(Br)c1C(F)(F)F`, the figure is 0.686 µM (active); as for `C[C@H]1O[C@@H](O[C@H]2[C@@H](O)C[C@H](O[C@H]3[C@@H](O)C[C@H](O[C@H]4CC[C@@]5(C)[C@H](CC[C@@H]6[C@@H]5CC[C@]5(C)[C@@H](C7=CC(=O)OC7)CC[C@]65O)C4)O[C@@H]3C)O[C@@H]2C)C[C@H](O)[C@@H]1O`, 5.48 µM (active) and 16.8 µM (active).

Turning to `O=c1ssc(Cl)c1Cl`, the Potency is 17.2 µM (active).

As for `CCCSP(=O)(OCC)SCCC`, the “activity change, negative = inhibition” value was 14.8% (inactive).

`CC(C)C1CCC(Cc2ccc(Cl)cc2)C1(O)Cn1cncn1` (centres undefined): the Potency is 30.3 µM (active). For the molecule `N#CC(Cl)Cl`, the “activity change, negative = inhibition” value is 43.6% (inactive).

On to `N#CSCSC#N`, for which the Potency was 12.1 µM (active). As to `Cc1c(Cl)c(=O)oc2cc(OP(=O)(OCCCl)OCCCl)ccc12`, the “activity change, negative = inhibition” value is -6.9% [at 42.5 µM] (inactive). For `CCN(CC)C(=S)[S-].CCN(CC)C(=S)[S-].[Zn+2]`, the Potency is 0.856 µM (active).

On to `CCCCN(CCCC)C(=S)[S-].CCCCN(CCCC)C(=S)[S-].[Zn+2]`, for which the Potency is 13.7 µM (active). Still for that read-out and setting: in the case of `CC1(c2ccc(Oc3ccccc3)cc2)OC(=O)N(Nc2ccccc2)C1=O` (centres undefined) it was 6.15 µM (active); in that of `CC(C)CC(C)Nc1ccc(Nc2ccccc2)cc1` (centres undefined), 47.7 µM (active). As for `CC(C)OC(=O)C(O)(c1ccc(Cl)cc1)c1ccc(Cl)cc1`, the Potency is 54.5 µM (active).

As to `C[C@H]1CC[C@@H]2[C@@H](C)[C@H]3[C@H](C[C@H]4[C@@H]5CC=C6CC(O[C@@H]7O[C@H](CO)[C@H](O)[C@H](O[C@@H]8O[C@H](CO)[C@@H](O)[C@H](O)[C@H]8O)[C@H]7O[C@H]7O[C@@H](C)[C@H](O)[C@@H](O)[C@H]7O)CC[C@]6(C)[C@H]5CC[C@]34C)N2C1` (some centres undefined), the “activity change, negative = inhibition” value is 24.6% (inactive). Same read-out and setting: as for `COP(=O)(OC)SCn1c(=O)oc2cc(Cl)cnc21`, the figure is 8.5% (inactive); as for `COc1ccc(OC)c(CC(C)N)c1` (centres undefined), 5.96% (inactive). As to `Cc1cc(N=Nc2ccccc2C)ccc1N`, the Potency entry is “inactive”.

For `CCOC(=O)OC1=C(c2cc(C)ccc2C)C(=O)NC12CCC(OC)CC2` (centres undefined), the “activity change, negative = inhibition” value was -18.7% (inactive). For the molecule `CCCCCCCCCCCCCCCCCCn1cc[n+](C)c1`, the Potency was 3.05 µM (active). Take `CCC(C)(C)C(=O)OC1=C(c2ccc(Cl)cc2Cl)C(=O)OC12CCCCC2`: the “activity change, negative = inhibition” value is -6.85% (inactive). The same measure, in the same setting: as for `CCOP(=S)(OCC)OC(Cl)C(Cl)(Cl)Cl` (centres undefined), the figure is -0.714% (inactive); as for `Fc1cccc(Cl)c1CCl`, 1.15% (inactive).
